Structures are written as SMILES. Where “and” joins values, the source holds several entries; their conditions need not be identical. Equal values may be shown once. Calls of active or inactive are those of the source.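 The calls were made as follows, unless noted: active = compounds whose cell count with miR-34 switched on is under 0.7 times the count with it off; inactive = the rest.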 Where a SMILES comes first, the peptide text is derived from it. [ ]: non-standard residue; d: D form. pGlu = O=C1CC[CH](C(=O)O)N1; Thz = O=C(O)[CH]1CSCN1

Assay [1] is described as follows: sensitizers of A549 cells to miR-34 induction, primary screen, imaging, A549 dox-inducible miR-34, nuclei and caspase counts (AID 1347080). Also: test concentration not given here. The following applies: A549 miR-34 inducible, Hoechst nuclei count, 48 h.
Assay [2] in a line: survival rescue of mitochondrial mutant cells in low glucose, primary screen, MELAS cybrids, Rieske KO mouse fibroblasts, CellTiter-Glo (AID 1508586;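 active = mean z-score across replicates of 1.96 or higher in either the MELAS or the Rieske mutant cell line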;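 also: test concentration not given here; z relative to plate mean and SD of compound and empty wells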). Background: ATP-based viability assays read luminescence as a measure of living cells.
The nature of assay [3]: viability rescue of complex I mutant cybrids, primary screen, cell-based, galactose medium, ATP luminescence (AID 1645843;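 active = z-score of at least 1.8 in each of two replicates, scored against plate mean and spread of sample wells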;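 also: positive z means more ATP and so rescue of galactose-driven cybrid death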). To be noted: complex I mutant cybrid cells, 72 h, stronger effect = higher value.
Where [4] appears, read: stronger effect = lower value, cell number ratio, induced over uninduced.
[5] abbreviates: measured here: relative caspase fold change +Dox/-Dox.
[6] abbreviates: measured here: total cells with miR-34 induction, stronger effect = lower value.
[7] abbreviates: measured here: total cells without miR-34 induction.
[8] abbreviates: MELAS cybrid survival, CellTiter-Glo 48 h, stronger effect = higher value.
Where [9] appears, read: Rieske KO mouse fibroblast survival, CellTiter-Glo 72 h.

For the molecule `FC(F)Oc1ccc(-c2nc3c(cnn3Cc3cccs3)[nH]2)cc1`, the values for the fold change in assay [1] (setting [4]) and in assay [1] (setting [5]) were 0.844 (inactive) and 1.61, respectively. In addition, the cell count turned out to be 6520 in assay [1] (setting [6]) and 7720 in assay [1] (setting [7]). For the same molecule, the z-score in assay [2] (setting [8]) was -0.426; in assay [2] (setting [9]) it was 2.02; in assay [3], 1.1 (inactive).
Consider `OB(O)c1cc2ccccc2s1`, for which the results for the fold change in assay [1] (setting [4]) and in assay [1] (setting [5]) were 0.864 (inactive) and 0.659, respectively. The cell count in assay [1] (setting [6]) was determined as 7300; in assay [1] (setting [7]) it was 8450. Also, the values for the z-score in assay [2] (setting [8]), in assay [2] (setting [9]) and in assay [3] were -0.459 (inactive), 0.539 and 0.265 (inactive), respectively.
With `Cc1cc(NC(=O)Cn2cc(-c3cccc4cccnc34)cn2)n(C)n1`, the fold change in assay [1] (setting [4]) was 0.876 (inactive); in assay [1] (setting [5]) it was 0.926. Besides, the values for the cell count in assay [1] (setting [6]) and in assay [1] (setting [7]) were 8830 and 10100, respectively. Besides, the z-score is -0.478 (inactive) in assay [2] (setting [8]), -0.249 in assay [2] (setting [9]) and -0.585 (inactive) in assay [3].
Turning to `COc1cccc(Cc2noc(-c3nccc4ccccc34)n2)c1`, the fold change in assay [1] (setting [4]) is 0.933 (inactive); in assay [1] (setting [5]) it was 1.27. Besides, the cell count in assay [1] (setting [6]) worked out at 8090; in assay [1] (setting [7]), 8670. The z-score is 0.324 (inactive) in assay [2] (setting [8]), -0.0974 in assay [2] (setting [9]) and -0.1 (inactive) in assay [3].
Regarding `O=C(O)CNC(=O)Cc1c[nH]c2ccccc12`, the fold change is 0.855 (inactive) in assay [1] (setting [4]) and 0.234 in assay [1] (setting [5]). The cell count in assay [1] (setting [6]) came to 8420; in assay [1] (setting [7]) it was 9850. In addition, the z-score was -0.685 (inactive) in assay [2] (setting [8]), -0.0302 in assay [2] (setting [9]) and -0.545 (inactive) in assay [3].
In the case of `CCC(C)(C)c1nnc(NC(=O)NCc2ccco2)s1`, the fold change in assay [1] (setting [4]) was 0.9 (inactive); in assay [1] (setting [5]) it was 1.07. The results for the cell count in assay [1] (setting [6]) and in assay [1] (setting [7]) were 8900 and 9890, respectively. The values for the z-score in assay [2] (setting [8]), in assay [2] (setting [9]) and in assay [3] were 0.377 (inactive), -0.396 and 3.32 (active), respectively.
Turning to `COc1ccc(CCNCC(O)COc2cccc(C)c2)cc1OC` (stereo not drawn), the figures for the fold change in assay [1] (setting [4]) and in assay [1] (setting [5]) were 0.915 (inactive) and 0.555, respectively. For the same molecule, the figures for the cell count in assay [1] (setting [6]) and in assay [1] (setting [7]) were 8400 and 9170, respectively. The values for the z-score in assay [2] (setting [8]), in assay [2] (setting [9]) and in assay [3] were -1.33 (inactive), 0.533 and -0.99 (inactive), respectively.
Regarding `O=C1CCC(C(=O)N2CSCC2C(=O)O)N1` (stereo not drawn) ([pGlu]-[Thz]-OH; configuration not given here), the fold change in assay [1] (setting [4]) is 0.957 (inactive) and 1 (inactive); in assay [1] (setting [5]) it was 1.75 and 0.634. In addition, the cell count is 9270 and 8110 in assay [1] (setting [6]); 9680 and 8100 in assay [1] (setting [7]). The values for the z-score in assay [2] (setting [8]), in assay [2] (setting [9]) and in assay [3] were -0.302 (inactive), -0.109 and 0.45 (inactive), respectively.
Regarding `Cc1ncsc1-c1ccn(CC(=O)Nc2ccnn2Cc2cccs2)n1`, the fold change in assay [1] (setting [4]) was 0.798 (inactive); in assay [1] (setting [5]) it was 1.89. Further, the cell count in assay [1] (setting [6]) was found to be 6540; in assay [1] (setting [7]), 8190. In addition, the figures for the z-score in assay [2] (setting [8]), in assay [2] (setting [9]) and in assay [3] were -0.383 (inactive), -0.375 and -0.525 (inactive), respectively.
As for `COc1cc(OC)c(-c2nnc3ccccn23)cc1OC`, the fold change is 0.917 (inactive) in assay [1] (setting [4]) and 1.49 in assay [1] (setting [5]). The results for the cell count in assay [1] (setting [6]) and in assay [1] (setting [7]) were 9720 and 10600, respectively. Further, the values for the z-score in assay [2] (setting [8]), in assay [2] (setting [9]) and in assay [3] were -0.104 (inactive), 0.208 and -0.52 (inactive), respectively.
For `CNC(=O)c1ccccc1-c1cccc2ccccc12`, the results for the fold change in assay [1] (setting [4]) and in assay [1] (setting [5]) were 0.918 (inactive) and 0.701, respectively. In addition, the cell count in assay [1] (setting [6]) came out at 8250; in assay [1] (setting [7]) it was 8980. The z-score was -0.403 (inactive) in assay [2] (setting [8]), -0.242 in assay [2] (setting [9]) and -0.535 (inactive) in assay [3].
Regarding `O=C(Nc1c[nH]c2ccccc12)c1cc(-c2ccc(F)cc2)n[nH]1`, the fold change was 0.84 (inactive) in assay [1] (setting [4]) and 1.42 in assay [1] (setting [5]). In addition, the figures for the cell count in assay [1] (setting [6]) and in assay [1] (setting [7]) were 7140 and 8510, respectively. The z-score was -0.224 (inactive) in assay [2] (setting [8]), 0.73 in assay [2] (setting [9]) and -0.56 (inactive) in assay [3].
`Cc1cc(C(=O)N2CCc3[nH]nc(COc4ccccc4)c3C2)c(C)o1`: the figures for the fold change in assay [1] (setting [4]) and in assay [1] (setting [5]) were 0.899 (inactive) and 1.21, respectively. Besides, the cell count in assay [1] (setting [6]) amounted to 8460; in assay [1] (setting [7]), 9410. Besides, the z-score in assay [2] (setting [8]) is -0.0896 (inactive); in assay [2] (setting [9]), -0.219; in assay [3], -0.42 (inactive).
On to `CCCCCC(O)C=CC1C(O)CC(=O)C1CCCCCCC(=O)O` (stereo not drawn), for which the fold change in assay [1] (setting [4]) was 0.973 (inactive) and 0.918 (inactive); in assay [1] (setting [5]) it was 0.603 and 0.896. The cell count is 9870 and 7520 in assay [1] (setting [6]); 10100 and 8190 in assay [1] (setting [7]). Besides, the z-score in assay [2] (setting [8]) was -0.372 (inactive); in assay [2] (setting [9]) it was 0.491; in assay [3], 0.865 (inactive).
With `Cc1ccc(NS(=O)(=O)c2ccccc2)c(C(=O)O)c1`, the values for the fold change in assay [1] (setting [4]) and in assay [1] (setting [5]) were 0.888 (inactive) and 0.521, respectively. For the same molecule, the cell count in assay [1] (setting [6]) amounted to 8960; in assay [1] (setting [7]), 10100. Also, the z-score in assay [2] (setting [8]) was 0.391 (inactive); in assay [2] (setting [9]), -0.208; in assay [3] it was 0.425 (inactive).
Consider `CCn1ncc(NC(=O)Cn2nc(C)c(-c3ccc(-n4cccn4)cc3)c2C)n1`, for which the fold change in assay [1] (setting [4]) was 0.87 (inactive); in assay [1] (setting [5]) it was 1.42. The results for the cell count in assay [1] (setting [6]) and in assay [1] (setting [7]) were 4370 and 5020, respectively. Moreover, the z-score in assay [2] (setting [8]) was -1.09 (inactive); in assay [2] (setting [9]) it was 1.3; in assay [3], -0.54 (inactive).
Take `OCCCc1cn(CC2CCN(c3ncnc4nc[nH]c34)CC2)nn1`: the fold change in assay [1] (setting [4]) is 0.959 (inactive); in assay [1] (setting [5]), 1.9. Also, the cell count in assay [1] (setting [6]) came to 8820; in assay [1] (setting [7]), 9200. Also, the values for the z-score in assay [2] (setting [8]), in assay [2] (setting [9]) and in assay [3] were 0.238 (inactive), -0.383 and -0.565 (inactive), respectively.
With `CCNC(=O)c1cccnc1N1CCN(c2ccc(C)cc2C)CC1`, the fold change in assay [1] (setting [4]) was 0.919 (inactive); in assay [1] (setting [5]), 1.12. In addition, the values for the cell count in assay [1] (setting [6]) and in assay [1] (setting [7]) were 6880 and 7490, respectively. The z-score in assay [2] (setting [8]) is -0.459 (inactive); in assay [2] (setting [9]), 0.378; in assay [3] it was -0.485 (inactive).
In the case of `CCc1nc(NC(=O)NC(c2ccccc2)c2ccccc2)nn1C`, the fold change is 0.893 (inactive) in assay [1] (setting [4]) and 1.04 in assay [1] (setting [5]). For the same molecule, the cell count in assay [1] (setting [6]) worked out at 6610; in assay [1] (setting [7]), 7400. Besides, the z-score was -0.352 (inactive) in assay [2] (setting [8]), -0.694 in assay [2] (setting [9]) and 1.48 (inactive) in assay [3].

The values above are taken from PubChem BioAssay.
